Legend:
Experiment in all cases: PBM binding z-score (relative to random genomic background probes); higher = stronger binding; sequences stand for … in GC…GCGATTGACAGCGTAGAATGAAGG
[1] = system: RARb homodimer (NR concentration 270 nM)
Method in brief: (§1)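 Antibodies against each partner of ligand-free nuclear receptor dimers (one per run) detected binding on custom Agilent 4×180K protein-binding microarrays after 1 h incubation. The double-stranded probes had 34-nt variable regions carrying direct-repeat seeds, single-nucleotide variants, half-site ablations and random human genomic background sequences. Binding z-scores, from regression-normalized fluorescence, use the random background probes as reference.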

[2] = system: RARg:RXRa (NR concentration 270 nM, RXRa partner concentration 90 nM)
Method in brief: as §1

[3] = system: RARg homodimer (NR concentration 270 nM)
Method in brief: as §1

[4] = system: RXRa DBDmut IVT, anti-RXR (DBD mutation: RXRa K156A/R161A, NR concentration 90 nM)
Method in brief: as §1

[5] = system: RXRa homodimer (NR concentration 180 nM)
Method in brief: as §1

[6] = system: THRa:RXRa (NR concentration 90 nM, RXRa partner concentration 90 nM)
Method in brief: as §1

[7] = system: THRa homodimer (NR concentration 90 nM)
Method in brief: as §1

[8] = system: VDR homodimer (NR concentration 270 nM)
Method in brief: as §1

Sequence: GCTTGTAGATCAACGTTAAGAAAGACTAAGCTAA
- PBM binding z-score [1]: -0.408
- PBM binding z-score [2]: -0.256
- PBM binding z-score [3]: -0.209
- PBM binding z-score [4]: 0.0501
- PBM binding z-score [5]: -0.405
- PBM binding z-score [6]: -0.214
- PBM binding z-score [7]: -0.701
- PBM binding z-score [8]: -0.764

Sequence: AGAACGAGGGCACGCTGAGTTGCTAGCAGAGTAG
- PBM binding z-score [1]: 0.875
- PBM binding z-score [2]: 1.48
- PBM binding z-score [3]: 1.95
- PBM binding z-score [4]: 1.69
- PBM binding z-score [5]: 1.1
- PBM binding z-score [6]: 1.51
- PBM binding z-score [7]: -0.328
- PBM binding z-score [8]: 1.42

Sequence: TCGAATAGGTTAGTCGGGGCATTCAGCCAACATA
- PBM binding z-score [1]: 0.708
- PBM binding z-score [2]: 0.415
- PBM binding z-score [3]: 0.436
- PBM binding z-score [4]: 0.913
- PBM binding z-score [5]: 0.583
- PBM binding z-score [6]: 1.46
- PBM binding z-score [7]: 0.0462
- PBM binding z-score [8]: 0.528

Sequence: CCTTACGGGTCACGAGGTTATAGCCCGACGAGCG
- PBM binding z-score [1]: 4.11
- PBM binding z-score [2]: 6.07
- PBM binding z-score [3]: 5.36
- PBM binding z-score [4]: 1.81
- PBM binding z-score [5]: 6.74
- PBM binding z-score [6]: 3.65
- PBM binding z-score [7]: 1.07
- PBM binding z-score [8]: 2.03

Sequence: ACTCGGAGGACAAAGGTCAGAGATACGCCAGTGA
- PBM binding z-score [1]: 4.52
- PBM binding z-score [2]: 6.21
- PBM binding z-score [3]: 5.31
- PBM binding z-score [4]: 1.01
- PBM binding z-score [5]: 5.52
- PBM binding z-score [6]: 3.61
- PBM binding z-score [7]: 0.755
- PBM binding z-score [8]: 1.56

Sequence: GTTCGGAGGACAAGGTCAGAGCTTTGTCCGTAGA
- PBM binding z-score [1]: 2.99
- PBM binding z-score [2]: 2.91
- PBM binding z-score [3]: 3.51
- PBM binding z-score [4]: 0.7
- PBM binding z-score [5]: 1.91
- PBM binding z-score [6]: 3.06
- PBM binding z-score [7]: 1.52
- PBM binding z-score [8]: 0.65

Sequence: GCTACTGGGGCAAAGCAGGTTACCATAAGGTTGG
- PBM binding z-score [1]: 1.16
- PBM binding z-score [2]: 0.343
- PBM binding z-score [3]: 0.791
- PBM binding z-score [4]: 0.0265
- PBM binding z-score [5]: 0.261
- PBM binding z-score [6]: 2.75
- PBM binding z-score [7]: 0.258
- PBM binding z-score [8]: -0.451

Sequence: CCTCGGAGGACAACAGGAGGTCAGAACTGCCAGA
- PBM binding z-score [1]: 3.33
- PBM binding z-score [2]: 3.23
- PBM binding z-score [3]: 3.05
- PBM binding z-score [4]: 0.497
- PBM binding z-score [5]: 1.81
- PBM binding z-score [6]: 2.59
- PBM binding z-score [7]: 0.726
- PBM binding z-score [8]: 0.781

Sequence: CCTCGGAGGACAACAGGAGGTGAGAGCTGCCAGA
- PBM binding z-score [1]: 1.05
- PBM binding z-score [2]: 0.71
- PBM binding z-score [3]: 1.35
- PBM binding z-score [4]: -0.141
- PBM binding z-score [5]: -0.117
- PBM binding z-score [6]: 1.44
- PBM binding z-score [7]: 0.525
- PBM binding z-score [8]: -0.285

Sequence: GCTCGGAGGTCAAGGTCAGAGCTTTGTCCGTAGA
- PBM binding z-score [1]: 5.13
- PBM binding z-score [2]: 7.02
- PBM binding z-score [3]: 7.59
- PBM binding z-score [4]: 3.19
- PBM binding z-score [5]: 7.07
- PBM binding z-score [6]: 4.24
- PBM binding z-score [7]: 2.72
- PBM binding z-score [8]: 3.21

Sequence: CCTTTCGGGTCACGAGGTTATAGCACGACGAGCG
- PBM binding z-score [1]: 4.31
- PBM binding z-score [2]: 6.29
- PBM binding z-score [3]: 5.8
- PBM binding z-score [4]: 2.08
- PBM binding z-score [5]: 7.39
- PBM binding z-score [6]: 4.52
- PBM binding z-score [7]: 3.83
- PBM binding z-score [8]: 2.77

Sequence: GATACAGGGTCAAGGCAAGAGTACGCGTATTGAT
- PBM binding z-score [1]: 3.45
- PBM binding z-score [2]: 5.5
- PBM binding z-score [3]: 5.14
- PBM binding z-score [4]: 2.63
- PBM binding z-score [5]: 6.28
- PBM binding z-score [6]: 3.72
- PBM binding z-score [7]: 1.16
- PBM binding z-score [8]: 2.31

Sequence: TCACCAAGGTGAAAGGTCGTTGATGCACGCCTTG
- PBM binding z-score [1]: 2.63
- PBM binding z-score [2]: 4.15
- PBM binding z-score [3]: 2
- PBM binding z-score [4]: 1.09
- PBM binding z-score [5]: 5.41
- PBM binding z-score [6]: 3.33
- PBM binding z-score [7]: 0.739
- PBM binding z-score [8]: 0.922

Sequence: AACTCTAGGTAAAAGTTCAGTGAATCCCGAGGAT
- PBM binding z-score [1]: 2.27
- PBM binding z-score [2]: 1.77
- PBM binding z-score [3]: 1.69
- PBM binding z-score [4]: 0.858
- PBM binding z-score [5]: 1.76
- PBM binding z-score [6]: 1.22
- PBM binding z-score [7]: 0.014
- PBM binding z-score [8]: 1.4

Sequence: CCGAGTAGGTTATGGGGCAGTCAGGCAACGGTGA
- PBM binding z-score [1]: 0.983
- PBM binding z-score [2]: 0.587
- PBM binding z-score [3]: 0.165
- PBM binding z-score [4]: -0.557
- PBM binding z-score [5]: 0.291
- PBM binding z-score [6]: 0.277
- PBM binding z-score [7]: -0.143
- PBM binding z-score [8]: -0.221

Sequence: CTACCAAGGTGAACAAGGTCGCTGATTACTATTC
- PBM binding z-score [1]: 2.04
- PBM binding z-score [2]: 1.88
- PBM binding z-score [3]: 1.55
- PBM binding z-score [4]: 0.77
- PBM binding z-score [5]: 1.8
- PBM binding z-score [6]: 3.28
- PBM binding z-score [7]: 1.81
- PBM binding z-score [8]: 1.27

Sequence: CCTAGCAGGCCATTCTGGGTCACTCAAGGCTTGA
- PBM binding z-score [1]: 2.48
- PBM binding z-score [2]: 1.3
- PBM binding z-score [3]: 1.75
- PBM binding z-score [4]: 0.405
- PBM binding z-score [5]: 1.14
- PBM binding z-score [6]: 4.1
- PBM binding z-score [7]: 0.668
- PBM binding z-score [8]: 0.435

Sequence: CCTAGCGGGCCAGGGTCACTCAAGCATTTCGCTT
- PBM binding z-score [1]: 2.48
- PBM binding z-score [2]: 3.06
- PBM binding z-score [3]: 2.4
- PBM binding z-score [4]: -0.0113
- PBM binding z-score [5]: 3.72
- PBM binding z-score [6]: 2.72
- PBM binding z-score [7]: 1.19
- PBM binding z-score [8]: 1.28

Sequence: CCCACTGGGGCATAAGGTTACCATAAGCCAGCCC
- PBM binding z-score [1]: 1.49
- PBM binding z-score [2]: 1.56
- PBM binding z-score [3]: 1.09
- PBM binding z-score [4]: -1.4
- PBM binding z-score [5]: 1.07
- PBM binding z-score [6]: 1.92
- PBM binding z-score [7]: 1.01
- PBM binding z-score [8]: -0.364

Sequence: ATCTCTAGCTAACCAAGTTCAGTGAATGCCGAAC
- PBM binding z-score [1]: 1.01
- PBM binding z-score [2]: 0.314
- PBM binding z-score [3]: 0.399
- PBM binding z-score [4]: 0.573
- PBM binding z-score [5]: 0.0234
- PBM binding z-score [6]: 0.509
- PBM binding z-score [7]: 0.214
- PBM binding z-score [8]: 2.29

Sequence: CGAACTAGGTCATTGACTGGACAGTGAATAGTAA
- PBM binding z-score [1]: 2.56
- PBM binding z-score [2]: 3.72
- PBM binding z-score [3]: 4.26
- PBM binding z-score [4]: 2.1
- PBM binding z-score [5]: 2.58
- PBM binding z-score [6]: 2.25
- PBM binding z-score [7]: 0.595
- PBM binding z-score [8]: 0.943

Sequence: AGAACGAGGGCACGCTGAGTTGATAGCAGAGTAG
- PBM binding z-score [1]: 1.21
- PBM binding z-score [2]: 2.08
- PBM binding z-score [3]: 2.42
- PBM binding z-score [4]: 1.95
- PBM binding z-score [5]: 1.36
- PBM binding z-score [6]: 1.83
- PBM binding z-score [7]: -0.0157
- PBM binding z-score [8]: 1.98

Sequence: AATACAGGGTCATCGTAGGCCAGGGTACGCACAG
- PBM binding z-score [1]: 3.72
- PBM binding z-score [2]: 5.54
- PBM binding z-score [3]: 5.21
- PBM binding z-score [4]: 3.32
- PBM binding z-score [5]: 6.38
- PBM binding z-score [6]: 4.57
- PBM binding z-score [7]: 1.69
- PBM binding z-score [8]: 3.9

Sequence: CCGTCTGGGGCAGAAAGGTTACCATACCATCCGG
- PBM binding z-score [1]: 2.03
- PBM binding z-score [2]: 1.36
- PBM binding z-score [3]: 0.979
- PBM binding z-score [4]: -0.795
- PBM binding z-score [5]: 1.37
- PBM binding z-score [6]: 0.782
- PBM binding z-score [7]: -0.335
- PBM binding z-score [8]: -0.377

Sequence: TCGAGTAGGTTACCAATGGGGCATTCTGCTTTCT
- PBM binding z-score [1]: 0.45
- PBM binding z-score [2]: 0.898
- PBM binding z-score [3]: 0.393
- PBM binding z-score [4]: 0.539
- PBM binding z-score [5]: 0.447
- PBM binding z-score [6]: -0.229
- PBM binding z-score [7]: -0.884
- PBM binding z-score [8]: -0.862

Sequence: CGAACTAGGTCACTGACAGGACAGTGAATAGTAA
- PBM binding z-score [1]: 3.15
- PBM binding z-score [2]: 4.78
- PBM binding z-score [3]: 4.99
- PBM binding z-score [4]: 1.48
- PBM binding z-score [5]: 2.88
- PBM binding z-score [6]: 2.81
- PBM binding z-score [7]: 0.889
- PBM binding z-score [8]: 0.448

Sequence: GCTTGTAGATCAAGGTTAAGATAGACTAAGCTAA
- PBM binding z-score [1]: 0.293
- PBM binding z-score [2]: 0.611
- PBM binding z-score [3]: 0.411
- PBM binding z-score [4]: 0.0981
- PBM binding z-score [5]: 1.04
- PBM binding z-score [6]: 1.21
- PBM binding z-score [7]: -0.344
- PBM binding z-score [8]: -0.108

Sequence: AGTCAAAGTTCATCTAGGTAACGTATGATATGCT
- PBM binding z-score [1]: 3.98
- PBM binding z-score [2]: 5.57
- PBM binding z-score [3]: 6
- PBM binding z-score [4]: 4.68
- PBM binding z-score [5]: 4.58
- PBM binding z-score [6]: 3.23
- PBM binding z-score [7]: 0.203
- PBM binding z-score [8]: 5.23

— the supplement of paper PMC6555819
